# From PubChem BioAssay (EPA / NIEHS)
# Inconclusive results are not listed. Activity calls are given as the source filed them. The calls were made as follows: active = hit-call score of the fitted dose curve at least 0.9, where 1 is the maximum; inconclusive = response in the unintended direction; inactive = score below 0.9.
# How the values were obtained:
# [1] = molecular target: human Colony Stimulating Factor 1 Receptor (CSF1R), CSF1R (gene 1436) (UniProt P07333); experiment: NVS_ENZ_hCSF1R: NovaScreen (NVS) Enzymatic Assay for human Colony Stimulating Factor 1 Receptor (CSF1R) (AID 2283150)
# Method in brief: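 Compounds screened in duplicate at 25 uM, then concentration-response (top 50 uM) for those passing threshold such as 30% inhibition; recombinant CSF1R activity measured 1 h post-dosing via fluorescent substrate/product mobility-shift separation, loss of signal versus DMSO.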
# [2] = molecular target: human Esterase Plasma (ES), BCHE (gene 590) (UniProt P06276); experiment: NVS_ENZ_hES: NovaScreen (NVS) Enzymatic Assay for human Esterase Plasma (ES) (AID 2283157)
# Method in brief: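 Screening ran at 25 uM in duplicate, followed by singleton concentration series reaching 50 uM for actives. Human plasma protein, colorimetric detection, 0.25 h exposure, DMSO negative control.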
# [3] = molecular target: human LYN Proto-Oncogene, Src family Tyrosine Kinase (LynA), LYN (gene 4067) (UniProt P07948); experiment: NVS_ENZ_hLynA: NovaScreen (NVS) Enzymatic Assay for human LYN Proto-Oncogene, Src family Tyrosine Kinase (LynA) (AID 2283173)
# Method in brief: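 Recombinant kinase with fluorescent substrate; product separated from substrate by electrophoretic mobility shift and read 1 h after dosing. Duplicate screen at 25 uM, then concentration-response up to 50 uM; activity scored as signal loss against DMSO.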
# [4] = molecular target: human Elastase, ELANE (gene 1991) (UniProt P08246); experiment: NVS_ENZ_hElastase: NovaScreen (NVS) Enzymatic Assay for human Elastase (AID 2283153)
# Method in brief: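 Concentration-response to 50 uM max, run singly for chemicals passing a threshold (e.g., 30% inhibition) in a duplicate 25 uM single-point screen. Neutrophil-derived human elastase, absorbance read-out of enzyme activity at 1.5 h; DMSO baseline.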
# [5] = molecular target: human Insulin Receptor (InsR), INSR (gene 3643) (UniProt P06213); experiment: NVS_ENZ_hInsR: NovaScreen (NVS) Enzymatic Assay for human Insulin Receptor (InsR) (AID 2283168)
# Method in brief: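 Cell-free enzyme assay read 1 h post-dose by fluorescence after substrate/product mobility-shift separation. Duplicate 25 uM primary screen, then singleton concentration-response up to 50 uM for compounds passing threshold; loss of signal vs DMSO.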
# [6] = molecular target: human Dual Specificity Protein Phosphatase 3 (DUSP3), DUSP3 (gene 1845) (UniProt P51452); experiment: NVS_ENZ_hDUSP3: NovaScreen (NVS) Enzymatic Assay for human Dual Specificity Protein Phosphatase 3 (DUSP3) (AID 2283152);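 also: phosphatase activity of recombinant human DUSP3 on a fluorogenic substrate without cells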
# Method in brief: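 Cell-free fluorescence-intensity enzyme activity assay with recombinant protein and substrate; loss of signal fitted relative to DMSO baseline. Primary screen in duplicate at 25 uM, actives then run in concentration series; measured 0 h after dosing.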
# [7] = molecular target: human Ephrin type-A Receptor 1 (EphA1), EPHA1 (gene 2041) (UniProt P21709); experiment: NVS_ENZ_hEphA1: NovaScreen (NVS) Enzymatic Assay for human Ephrin type-A Receptor 1 (EphA1) (AID 2283158);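 also: activity is signal loss versus DMSO meaning EphA1 kinase inhibition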
# Method in brief: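 Recombinant kinase, fluorescent substrate, mobility-shift separation, fluorescence read at 1 h. Single-point duplicates at 25 uM; hits (e.g., ≥30% inhibition) run singleton concentration-response, max 50 uM. DMSO = negative control/baseline.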
# [8] = molecular target: human FYN Proto-Oncogene, Src family Tyrosine Kinase (Fyn), FYN (gene 2534) (UniProt P06241); experiment: NVS_ENZ_hFyn: NovaScreen (NVS) Enzymatic Assay for human FYN Proto-Oncogene, Src family Tyrosine Kinase (Fyn) (AID 2283161)
# Method in brief: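 Cell-free kinase activity read by fluorescence after mobility-shift separation of substrate and product, 1 h post-dose. Initial single concentration 25 uM in duplicate, then concentration-response follow-up; DMSO baseline.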
# [9] = molecular target: Histone deacetylase 3 (Homo sapiens) (UniProt O15379); experiment: NVS_ENZ_hHDAC3: NovaScreen (NVS) Enzymatic Assay for human Histone Deacetylase 3 (HDAC3) (AID 2283163)
# Method in brief: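 Cell-free enzyme format: loss of fluorescent product after mobility-shift separation, 1 h incubation, recombinant human HDAC3. Single 25 uM duplicate screen first, then concentration series to a 50 uM top for hits; DMSO as baseline.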
# Sequence of human LYN Proto-Oncogene, Src family Tyrosine Kinase (LynA), LYN (gene 4067) (P07948 whole entry, looked up): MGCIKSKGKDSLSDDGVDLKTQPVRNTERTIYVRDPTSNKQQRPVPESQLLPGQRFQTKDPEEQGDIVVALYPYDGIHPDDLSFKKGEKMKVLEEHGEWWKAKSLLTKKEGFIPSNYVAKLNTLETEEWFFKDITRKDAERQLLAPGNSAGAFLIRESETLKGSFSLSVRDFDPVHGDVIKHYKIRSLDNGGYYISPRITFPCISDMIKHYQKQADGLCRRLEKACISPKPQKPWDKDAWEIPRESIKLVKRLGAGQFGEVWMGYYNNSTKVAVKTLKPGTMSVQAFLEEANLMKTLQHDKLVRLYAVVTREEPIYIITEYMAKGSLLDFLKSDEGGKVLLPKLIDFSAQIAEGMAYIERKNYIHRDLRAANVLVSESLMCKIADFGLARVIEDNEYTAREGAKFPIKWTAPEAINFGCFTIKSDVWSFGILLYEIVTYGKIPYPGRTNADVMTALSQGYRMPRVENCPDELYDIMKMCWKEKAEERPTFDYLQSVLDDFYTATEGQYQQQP
# Sequence of human Ephrin type-A Receptor 1 (EphA1), EPHA1 (gene 2041) (P21709 whole entry, looked up): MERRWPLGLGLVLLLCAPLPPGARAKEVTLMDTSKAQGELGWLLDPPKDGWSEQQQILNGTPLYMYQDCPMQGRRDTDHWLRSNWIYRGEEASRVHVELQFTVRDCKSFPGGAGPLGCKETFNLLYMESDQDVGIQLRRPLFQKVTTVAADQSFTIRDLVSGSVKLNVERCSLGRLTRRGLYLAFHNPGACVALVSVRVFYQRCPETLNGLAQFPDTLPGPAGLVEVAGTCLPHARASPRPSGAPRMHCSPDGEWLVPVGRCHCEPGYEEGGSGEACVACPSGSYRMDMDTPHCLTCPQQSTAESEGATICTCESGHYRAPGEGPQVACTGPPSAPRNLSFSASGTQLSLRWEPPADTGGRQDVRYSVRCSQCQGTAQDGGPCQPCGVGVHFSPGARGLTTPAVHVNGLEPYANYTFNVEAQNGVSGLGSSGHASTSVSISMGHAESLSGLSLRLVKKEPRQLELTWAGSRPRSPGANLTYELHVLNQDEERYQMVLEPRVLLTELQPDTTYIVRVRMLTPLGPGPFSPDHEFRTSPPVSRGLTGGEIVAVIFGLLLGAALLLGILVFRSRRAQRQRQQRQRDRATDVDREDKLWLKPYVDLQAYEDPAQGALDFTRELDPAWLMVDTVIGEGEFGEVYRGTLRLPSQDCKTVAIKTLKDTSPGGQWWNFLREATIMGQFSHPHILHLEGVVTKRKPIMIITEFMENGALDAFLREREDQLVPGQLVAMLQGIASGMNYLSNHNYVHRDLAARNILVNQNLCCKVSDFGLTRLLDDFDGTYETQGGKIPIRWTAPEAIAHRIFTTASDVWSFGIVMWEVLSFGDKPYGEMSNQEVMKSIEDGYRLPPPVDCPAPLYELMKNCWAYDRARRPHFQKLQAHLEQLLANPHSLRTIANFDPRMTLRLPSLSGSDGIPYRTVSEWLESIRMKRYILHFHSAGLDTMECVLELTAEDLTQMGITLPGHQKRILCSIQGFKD
# Sequence of human Esterase Plasma (ES), BCHE (gene 590) (P06276 whole entry, looked up): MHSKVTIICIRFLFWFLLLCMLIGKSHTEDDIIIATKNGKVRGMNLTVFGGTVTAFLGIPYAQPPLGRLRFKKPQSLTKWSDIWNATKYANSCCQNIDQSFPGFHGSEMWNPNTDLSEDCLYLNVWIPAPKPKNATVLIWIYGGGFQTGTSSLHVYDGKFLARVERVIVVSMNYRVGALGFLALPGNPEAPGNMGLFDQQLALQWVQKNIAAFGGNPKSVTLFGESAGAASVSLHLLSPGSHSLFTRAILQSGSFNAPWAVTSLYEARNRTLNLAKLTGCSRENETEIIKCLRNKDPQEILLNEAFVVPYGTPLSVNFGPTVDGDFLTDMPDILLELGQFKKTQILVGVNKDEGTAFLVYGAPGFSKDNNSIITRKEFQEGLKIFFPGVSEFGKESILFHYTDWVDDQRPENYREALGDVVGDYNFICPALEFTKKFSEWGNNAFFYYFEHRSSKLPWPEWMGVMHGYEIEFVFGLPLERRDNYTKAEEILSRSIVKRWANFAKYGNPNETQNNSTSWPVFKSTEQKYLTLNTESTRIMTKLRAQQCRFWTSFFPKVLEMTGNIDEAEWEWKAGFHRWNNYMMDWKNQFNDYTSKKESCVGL
# Sequence of human Colony Stimulating Factor 1 Receptor (CSF1R), CSF1R (gene 1436) (P07333 whole entry, looked up): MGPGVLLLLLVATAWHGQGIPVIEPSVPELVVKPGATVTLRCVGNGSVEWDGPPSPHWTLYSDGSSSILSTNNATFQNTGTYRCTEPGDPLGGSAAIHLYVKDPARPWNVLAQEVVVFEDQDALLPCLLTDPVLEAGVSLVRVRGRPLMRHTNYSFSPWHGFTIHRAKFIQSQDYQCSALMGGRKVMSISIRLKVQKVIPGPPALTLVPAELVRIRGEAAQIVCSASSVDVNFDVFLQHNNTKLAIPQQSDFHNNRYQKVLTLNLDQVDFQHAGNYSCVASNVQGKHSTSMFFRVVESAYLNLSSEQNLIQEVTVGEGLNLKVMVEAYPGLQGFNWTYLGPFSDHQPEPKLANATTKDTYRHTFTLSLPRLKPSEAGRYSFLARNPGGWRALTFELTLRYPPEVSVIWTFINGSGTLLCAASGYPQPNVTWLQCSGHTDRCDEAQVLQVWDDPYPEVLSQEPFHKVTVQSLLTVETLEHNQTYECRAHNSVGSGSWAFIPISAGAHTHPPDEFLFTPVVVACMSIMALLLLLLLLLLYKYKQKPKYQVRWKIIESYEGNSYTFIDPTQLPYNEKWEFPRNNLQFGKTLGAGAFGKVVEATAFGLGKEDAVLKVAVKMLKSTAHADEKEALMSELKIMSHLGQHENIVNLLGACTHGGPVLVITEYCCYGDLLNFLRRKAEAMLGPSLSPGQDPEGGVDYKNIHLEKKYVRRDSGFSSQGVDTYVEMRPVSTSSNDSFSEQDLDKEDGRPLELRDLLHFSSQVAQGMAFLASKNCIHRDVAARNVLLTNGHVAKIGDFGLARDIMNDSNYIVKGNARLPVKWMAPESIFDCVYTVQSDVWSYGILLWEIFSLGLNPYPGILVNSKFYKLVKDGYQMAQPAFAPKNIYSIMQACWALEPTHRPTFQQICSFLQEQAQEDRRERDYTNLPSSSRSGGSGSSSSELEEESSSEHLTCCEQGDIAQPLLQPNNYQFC
# Sequence of human Elastase, ELANE (gene 1991) (P08246 whole entry, looked up): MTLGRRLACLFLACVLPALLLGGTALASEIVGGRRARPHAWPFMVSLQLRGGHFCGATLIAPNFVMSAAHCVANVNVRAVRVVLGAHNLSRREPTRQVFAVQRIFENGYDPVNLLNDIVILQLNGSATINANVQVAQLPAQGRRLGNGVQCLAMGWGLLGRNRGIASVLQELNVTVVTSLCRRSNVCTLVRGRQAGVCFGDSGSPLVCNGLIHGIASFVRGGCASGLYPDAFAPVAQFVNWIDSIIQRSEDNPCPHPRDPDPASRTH
# Sequence of human Insulin Receptor (InsR), INSR (gene 3643) (P06213 whole entry, looked up): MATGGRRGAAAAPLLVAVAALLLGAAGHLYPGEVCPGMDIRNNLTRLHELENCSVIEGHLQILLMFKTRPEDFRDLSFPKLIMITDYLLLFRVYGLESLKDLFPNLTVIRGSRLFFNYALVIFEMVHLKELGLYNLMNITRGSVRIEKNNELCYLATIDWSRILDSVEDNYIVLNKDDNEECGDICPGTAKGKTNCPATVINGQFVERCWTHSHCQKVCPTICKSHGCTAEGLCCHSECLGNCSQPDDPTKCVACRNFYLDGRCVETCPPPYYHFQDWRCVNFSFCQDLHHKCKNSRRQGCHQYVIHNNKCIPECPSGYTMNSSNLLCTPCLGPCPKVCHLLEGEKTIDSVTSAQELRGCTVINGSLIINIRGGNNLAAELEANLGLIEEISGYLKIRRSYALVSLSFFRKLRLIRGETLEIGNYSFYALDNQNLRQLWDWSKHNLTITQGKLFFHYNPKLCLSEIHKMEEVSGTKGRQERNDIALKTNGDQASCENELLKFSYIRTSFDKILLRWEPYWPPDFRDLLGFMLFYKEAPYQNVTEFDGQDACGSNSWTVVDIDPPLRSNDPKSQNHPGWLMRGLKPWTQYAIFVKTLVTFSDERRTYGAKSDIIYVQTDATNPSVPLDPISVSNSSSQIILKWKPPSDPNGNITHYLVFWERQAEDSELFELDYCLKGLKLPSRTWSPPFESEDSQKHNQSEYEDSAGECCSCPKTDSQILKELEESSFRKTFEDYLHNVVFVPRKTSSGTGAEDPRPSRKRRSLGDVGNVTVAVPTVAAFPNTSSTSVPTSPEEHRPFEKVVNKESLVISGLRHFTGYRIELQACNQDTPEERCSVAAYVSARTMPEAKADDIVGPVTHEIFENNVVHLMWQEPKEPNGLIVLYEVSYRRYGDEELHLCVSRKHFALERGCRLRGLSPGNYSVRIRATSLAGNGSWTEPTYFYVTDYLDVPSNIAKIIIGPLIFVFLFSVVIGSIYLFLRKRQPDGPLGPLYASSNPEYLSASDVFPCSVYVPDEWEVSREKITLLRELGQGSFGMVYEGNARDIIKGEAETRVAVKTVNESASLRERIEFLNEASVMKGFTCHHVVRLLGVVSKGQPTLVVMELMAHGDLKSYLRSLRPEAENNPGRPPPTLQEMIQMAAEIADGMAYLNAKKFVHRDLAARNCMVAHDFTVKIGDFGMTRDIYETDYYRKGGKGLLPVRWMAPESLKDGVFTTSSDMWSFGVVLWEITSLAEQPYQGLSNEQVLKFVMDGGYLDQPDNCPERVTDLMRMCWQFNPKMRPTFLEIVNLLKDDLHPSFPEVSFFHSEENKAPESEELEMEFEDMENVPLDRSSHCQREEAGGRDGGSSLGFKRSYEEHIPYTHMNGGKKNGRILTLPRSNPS
# Sequence of human Dual Specificity Protein Phosphatase 3 (DUSP3), DUSP3 (gene 1845) (P51452 whole entry, looked up): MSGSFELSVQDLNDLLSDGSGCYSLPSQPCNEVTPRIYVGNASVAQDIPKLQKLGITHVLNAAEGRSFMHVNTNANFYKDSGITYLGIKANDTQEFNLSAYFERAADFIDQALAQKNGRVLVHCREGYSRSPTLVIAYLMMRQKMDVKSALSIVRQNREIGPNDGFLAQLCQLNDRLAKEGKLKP
smiles,measurement,setting,value
CN(C)C(=O)NC1(c2ccccc2)CCN(CCC[C@]2(c3ccc(Cl)c(Cl)c3)CCCN(C(=O)c3ccccc3)C2)CC1,outcome,[1],inactive
same,AC50,[2],5.89 µM (active)
same,outcome,[3],inactive
CCC(C)N(C)C(=O)c1cc2ccccc2c(-c2ccccc2Cl)n1 (stereo not given),AC50,[2],9.91 µM (active)
CN(C)C(=O)NC1(c2ccccc2)CCN(CC[C@@]2(c3ccc(F)c(F)c3)CN(C(=O)c3ccccc3)CCO2)CC1,AC50,[2],19.1 µM (active)
Nc1nc(Cl)nc2c1ncn2[C@H]1C[C@H](O)[C@@H](CO)O1,outcome,[1],inactive
CCCCC(CC)COC(=O)CCCCCCCC(=O)OCC(CC)CCCC (stereo not given),AC50,[4],6.97 µM (active)
same,outcome,[5],inactive
CCc1cc(C2=C(C(=O)O)N(c3ccccc3C(F)(F)F)S(=O)(=O)c3ccccc32)cc2c1OCO2,AC50,[4],8.94 µM (active)
COC(=O)[C@H]1[C@H]2C[C@@H]3c4[nH]c5cc(OC)ccc5c4CCN3C[C@H]2C[C@@H](OC(=O)c2cc(OC)c(OC)c(OC)c2)[C@@H]1OC,AC50,[6],24.6 µM (active)
CCN(CC)CCOc1ccc(C(=C(Cl)c2ccccc2)c2ccccc2)cc1,outcome,[2],inactive
same,outcome,[7],inactive
same,AC50,[8],33.6 µM (active)
same,AC50,[9],4.17 µM (active)
same,AC50,[3],19.8 µM (active)
CS(=O)(=O)c1ccc([C@@H](C[C@H]2CCC(=O)C2)C(=O)Nc2cnccn2)cc1Cl,outcome,[7],inactive
C#CC(O)C(CC)CCCC (stereo not given),outcome,[7],inactive
O=C1NC(=O)C(c2ccccc2)(c2ccccc2)N1,outcome,[3],inactive
COc1ccc(OC(F)(F)F)cc1CN[C@H]1CCCN[C@H]1c1ccccc1,outcome,[1],inactive
same,AC50,[2],1.47 µM (active)
